The nature of test [1]: ATG_E_Box_CIS: Attagene CIS-FACTORIAL HepG2 Assay for human Enhancer Box (E-box) (AID 2282936). The conditions noted are these: HepG2 E-box cis-reporter transcription, actives raise or lower the signal. In outline:
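Multiplexed CIS reporter system in transiently transfected HepG2 cells measures native transcription factor activity. Reporter RNA after 24 h exposure is profiled by RT-PCR-capillary electrophoresis.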

Test [2] in a line: ATG_M_61_CIS: Attagene CIS-FACTORIAL HepG2 Assay for M61 Transcription Factor (Internal Marker) (AID 2282937). The conditions noted are these: HepG2 Attagene CIS-FACTORIAL M61 internal marker reporter; actives raise or lower the signal. In short, it runs like this:
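Endogenous transcription factor activity in HepG2 is read through transiently transfected cis-element reporter units. After 24 h dosing, RNA undergoes reverse transcription, PCR and primer extension with 6-FAM before capillary electrophoresis; DMSO-referenced bidirectional fit.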

The nature of test [3]: ATG_EGR_CIS: Attagene CIS-FACTORIAL HepG2 Assay for human Early Growth Response 1 (EGR1) (AID 2282938). The conditions noted are these: HepG2 Attagene CIS-FACTORIAL EGR reporter mRNA; actives raise or lower the signal. In short, it runs like this: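 Activity is taken as induction or loss of reporter mRNA versus DMSO, fitted bidirectionally. Transcripts from cis-regulated reporter units in transiently transfected HepG2 were measured after 24 h by RT-PCR with capillary electrophoresis.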

Test [4] is described as follows: ATG_M_19_CIS: Attagene CIS-FACTORIAL HepG2 Assay for M19 Transcription Factor (Internal Marker) (AID 2282939). The conditions noted are these: HepG2 Attagene CIS-FACTORIAL M19 internal marker reporter; actives raise or lower the signal. In short, it runs like this:
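In this multiplexed cell assay, transiently transfected HepG2 reporter units report endogenous transcription-factor activity; after 24 hours of treatment, labelled reporter cDNA fragments are quantified by capillary electrophoresis and fitted bidirectionally against DMSO.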

Test [5] can be described thus: ATG_Ets_CIS: Attagene CIS-FACTORIAL HepG2 Assay for human Erythroblast Transformation Specific (ETS) (AID 2282941). The conditions noted are these: HepG2 ETS cis-reporter transcription, actives raise or lower the signal. In outline:
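Human HepG2 hepatoma cells were transiently transfected with promoter-driven reporter constructs and treated for 24 hours. Reporter transcripts were quantified by RT-PCR with fluorescent primer extension; bidirectional curve fitting used DMSO as reference.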

In test [6] the target is Hepatocyte nuclear factor 3-beta (Homo sapiens) (UniProt Q9Y261). Kind of test: ATG_FoxA2_CIS: Attagene CIS-FACTORIAL HepG2 Assay for human Forkhead box A2 (FOXA2) (AID 2282942). The following applies: HepG2 cis-reporter transcription factor activity, 24 h; actives raise or lower the signal. In outline: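 Reporter transcript induction is measured by fluorescence after capillary electrophoresis of RT-PCR products from HepG2 cells exposed 24 h. Cis-regulated reporter units report endogenous factor activity; curves fitted both directions against DMSO.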

Test [7] is described as follows: ATG_FoxO_CIS: Attagene CIS-FACTORIAL HepG2 Assay for human Forkhead box O (FoxO) (AID 2282943). The conditions noted are these: HepG2 Attagene cis-reporter, FoxO element, mRNA; actives raise or lower the signal. In outline:
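24 h chemical exposure, HepG2 with transient cis-MRTU transfection. RNA extraction, oligo(dT) RT, reporter-specific PCR, primer-extension labelling, HpaI digestion, CE fragment analysis; bidirectional fit, DMSO baseline.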

A short description of test [8]: ATG_GATA_CIS: Attagene CIS-FACTORIAL HepG2 Assay for human GATA Binding Protein (AID 2282944). The conditions noted are these: HepG2 GATA cis-element reporter, Attagene multiplex mRNA; actives raise or lower the signal. In outline: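 Measures endogenous transcription factor-driven reporter mRNA in HepG2 cells transiently carrying cis-regulated constructs. 24 h dosing; RNA via oligo(dT) reverse transcription, PCR, HpaI digestion, capillary electrophoresis; fitted relative to DMSO.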

Test [9] can be described thus: ATG_GLI_CIS: Attagene CIS-FACTORIAL HepG2 Assay for human Zinc Finger Protein GLI1 (AID 2282945). The conditions noted are these: HepG2, Attagene cis-factorial reporter mRNA, GLI element; actives raise or lower the signal. In short, it runs like this: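 HepG2 cells transiently transfected with cis-promoter multiplexed reporter units report endogenous transcription factor activity. After 24 h chemical exposure, reporter mRNA was quantified by RT-PCR, 6-FAM labelling, HpaI digestion and capillary electrophoresis, with bidirectional fitting against DMSO.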

By AC50 is commonly meant the concentration at which the activity in the assay is half-maximal.

Activity calls are given as the source filed them. Rule for the calls: active = hit-call score of the fitted dose curve at least 0.9, where 1 is the maximum; inactive = score below 0.9.

Sequence of Hepatocyte nuclear factor 3-beta (Homo sapiens) (Q9Y261 whole entry, looked up): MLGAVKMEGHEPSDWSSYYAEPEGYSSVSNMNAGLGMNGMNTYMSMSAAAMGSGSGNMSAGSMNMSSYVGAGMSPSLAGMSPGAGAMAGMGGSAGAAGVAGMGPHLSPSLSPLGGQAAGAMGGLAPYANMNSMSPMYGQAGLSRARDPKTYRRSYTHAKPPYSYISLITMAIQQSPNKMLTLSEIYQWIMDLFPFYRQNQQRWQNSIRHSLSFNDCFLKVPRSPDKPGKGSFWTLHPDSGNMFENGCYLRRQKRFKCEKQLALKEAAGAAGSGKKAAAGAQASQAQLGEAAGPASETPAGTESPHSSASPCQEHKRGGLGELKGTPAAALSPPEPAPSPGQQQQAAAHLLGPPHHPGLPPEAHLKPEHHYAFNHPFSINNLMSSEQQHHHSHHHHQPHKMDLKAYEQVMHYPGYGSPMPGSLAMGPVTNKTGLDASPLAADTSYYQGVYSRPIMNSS

`CCC(C)=O`: the result in test [1], in [2], in test [3], in [4], in test [5] and in test [6] was inactive. The outcome in test [7], in [8] and in [9] was inactive.
Turning to `Cc1ccc(-c2ccccc2)cc1`, the outcome in [1], in test [2], in [3], in test [4], in test [5] and in test [6] was inactive. Besides, the compound was classed as inactive in test [7], in [8] and in [9].
As for `CCC(C)c1cc([N+](=O)[O-])cc([N+](=O)[O-])c1OC(=O)OC(C)C` (configuration not stated), the AC50 in [1] was 100 µM (active); in test [3] it was 26.5 µM (active); in test [5], 26.1 µM (active); in [6], 62.6 µM (active); in [7], 164 µM (active); in test [8], 24.1 µM (active). In test [9], the AC50 was 27.1 µM (active). Besides, the outcome in [2] and in [4] was inactive.
In the case of `CC1=NN(c2ccc(S(=O)(=O)O)cc2)C(=O)C1`, the outcome in test [1], in test [2], in test [3], in [4], in test [5] and in [6] was inactive. Further, the result in [8] and in test [9] was inactive.
With `Nc1ccc(NCCO)c([N+](=O)[O-])c1`, the outcome in test [1], in test [2], in test [3], in [4], in test [5] and in [6] was inactive. In addition, the outcome in test [8] and in test [9] was inactive.
`C=C(C)CNCC`: the outcome in test [1], in test [2], in [3], in test [4], in test [5] and in [6] was inactive. For the same compound, the outcome in test [8] and in test [9] was inactive.
Turning to `CCCCCCC(O)CCCCCCCCCCC(=O)O` (configuration not stated), the outcome in test [1], in test [2], in [3], in [4], in test [5] and in test [6] was inactive. Also, the outcome in [7], in [8] and in test [9] was inactive.
In the case of `CSc1c(Cl)c(Cl)c(Cl)c(Cl)c1Cl`, the results for the AC50 in test [1] and in test [9] were 26 µM (active) and 185 µM (active), respectively. Moreover, the compound was called inactive in test [2], in test [3], in test [4], in test [5], in test [6] and in test [8].
Regarding `c1ccc(Oc2ccccc2)cc1`, the result in test [1], in test [2], in [3], in test [4], in test [5] and in test [6] was inactive. Further, the call in [8] and in test [9] was inactive.
As to `O=C1OC[C@H](Cc2cccc(O)c2)[C@H]1Cc1cccc(O)c1`, the outcome in test [1], in [2], in test [3], in test [4], in test [5] and in test [6] was inactive. The outcome in test [7], in test [8] and in [9] was inactive.
For the compound `CCOC(=O)CC(C)O` (configuration not stated), the result in test [1], in test [2], in test [3], in [4], in test [5] and in test [6] was inactive. Besides, the result in [7], in [8] and in test [9] was inactive.
For `COc1cc([C@@H]2c3cc4c(cc3[C@@H](O[C@@H]3O[C@@H]5CO[C@@H](C)O[C@H]5[C@H](O)[C@H]3O)[C@H]3COC(=O)[C@H]23)OCO4)cc(OC)c1O`, the outcome in [1], in [2], in test [3], in [4], in test [5] and in test [6] was inactive. For the same compound, the call in test [8] and in [9] was inactive.

The record behind these values is PubChem BioAssay (EPA / NIEHS).
